PubChem BioAssay (NCATS)
Records with an inconclusive call do not appear. A call without a number means that no potency is given here. Values without a mark were called inactive. Active and inactive are the calls of the source. Calls follow the shape of the dose curve; as a rule, active = well fitted inhibition curve with a large enough effect; inconclusive = small, poorly fitted or top-dose-only effect; inactive = no such curve, though single readings can be large or run the other way.

These molecules were tested on Zika virus NS2B-NS3 protease (linked construct) (assay: Primary screen NINDS Rhodamine qHTS for Zika virus inhibitors (AID 1347160; also: nearly all actives have a fitted effect of over 55% in size)). Settings: purified NS2B-NS3 protease, Rhodamine110 substrate fluorescence; series mostly up to 57.1 µM.
How it was run: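 In 10 mM Tris-HCl pH 8.0 containing 0.01% Tween 20, linked NS2B-NS3 protease (25 nM final) is exposed to test compounds for 15 min. Cleavage of 1.5 microM Rhodamine110 substrate is tracked by fluorescence over 15 min.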

Row | Structure (SMILES) | Potency | activity change, negative = inhibition
1 | Cc1c[nH]c2nccc(Oc3c(F)cc(Nc4cc(Cl)nc(N)n4)cc3F)c12 | inactive | –
2 | C=C[C@H]1[C@H](O[C@@H]2O[C@H](CO)[C@@H](O)[C@H](O)[C@H]2O)OC=C(C(=O)OC)[C@H]1C/C=C(/C=O)[C@@H]1C(C(=O)OC)=CO[C@@H](O[C@@H]2O[C@H](CO)[C@@H](O)[C@H](O)[C@H]2O)[C@@H]1C=C | inactive | –
3 | O=C(Nc1c(-c2cccs2)nc2ccccn12)c1ccc(Cl)cc1 | inactive | –
4 | Cc1nc(Nc2n[nH]c3c2CN(C(=O)NC(CN(C)C)c2ccccc2)C3(C)C)c2sccc2n1 (stereo not given) | inactive | –
5 | Cc1c2cc(c(C(=O)O)c1C)OC1OC(C(O)C(O)C1O)C(O)C(O)C1OC(O2)C(O)C(O)C1O (stereo not given) | inactive | –
6 | CN(C)CCCCC(=O)Nc1ccc(NC(=S)NC(=O)c2ccc(C(C)(C)C)cc2)cc1 | inactive | –
7 | C=CC(C)(O)CC/C=C(\C)C(=O)OC1C(O)C(CO)OC(OC(=O)C23CCC(C)(C)CC2C2=CCC4C5(C)CCC(OC6OC(COC7OCC(OC(C)=O)C(O)C7OC7OC(COC(C)=O)C(O)C(O)C7O)C(O)C(O)C6O)C(C)(C)C5CCC4(C)C2(C)C(O)C3O)C1OC1OCC(OC2OCC(O)C(OC3OCC(O)C(O)C3O)C2O)C(O)C1O (stereo not given) | – | 18.5% [at 10.7 µM]
8 | COC(=O)C1=COC(OC2OC(CO)C(O)C(O)C2O)C2C1C=CC2(O)CO (stereo not given) | inactive | –
9 | COc1cccc2cc3c(c(O[C@@H]4O[C@H](CO[C@@H]5O[C@H](CO)[C@@H](O)[C@H](O)[C@H]5O)[C@@H](O)[C@H](O)[C@H]4O)c12)C(C)OC3=O (stereo not given in full) | inactive | –
10 | Cc1cccc(S(=O)(=O)N2CCC[C@@H]2CCN2CCC(C)CC2)c1 | inactive | –
11 | O=[N+]([O-])c1cn2c(n1)OCC(OCc1ccc(OC(F)(F)F)cc1)C2 (stereo not given) | inactive | –
12 | CCC1C(=O)N(C)c2cnc(Nc3ccc(C(=O)NC4CCC(N5CCN(CC6CC6)CC5)CC4)cc3OC)nc2N1C(C)C (stereo not given) | inactive | –
13 | NC1(C(=O)NC(CCO)c2ccc(Cl)cc2)CCN(c2ncnc3[nH]ccc23)CC1 (stereo not given) | inactive | –
14 | CCNC(=O)C1OC(n2cnc3c(N)nc(NCCc4ccc(CCC(=O)O)cc4)nc32)C(O)C1O (stereo not given) | inactive | –
15 | CCc1ccc(Cc2ccc3c(c2)[C@]2(OC3)O[C@H](CO)[C@@H](O)[C@H](O)[C@H]2O)cc1 | inactive | –
16 | Nc1ccc(-c2cccc3c(=O)cc(N4CCOCC4)oc23)cc1 | inactive | –
17 | COc1nc2sc(C(=O)NC3CC3)c(N)c2c(C)c1Cl | inactive | –
18 | CC1(C)CCC2(C(=O)OC3OC(CO)C(O)C(O)C3O)CCC3(C)C(=CCC4C5(C)CCC(OC6OC(C(=O)O)C(OC7OC(CO)C(O)C(O)C7O)C(OC7OC(CO)C(O)C(O)C7O)C6O)C(C)(C)C5CCC43C)C2C1 (stereo not given) | inactive | –
19 | OC[C@H]1O[C@@H](O[C@H]2[C@H](OCc3ccccc3)O[C@H](CO[C@@H]3OC[C@@H](O)[C@H](O)[C@H]3O)[C@@H](O)[C@@H]2O)[C@H](O)[C@@H](O)[C@@H]1O | inactive | –
20 | CNC12CC3C[C@@](C)(C1)C[C@](C)(C3)C2 | inactive | –
21 | CC(O)/C=C/C1C(C)C(O[C@@H]2O[C@H](CO)[C@@H](O)[C@H](O)[C@H]2O)C(O)CC1(C)C (stereo not given in full) | inactive | –
22 | C[C@@H]1C[C@@H]([C@@H](O)C(C)(C)O)O[C@H]2C[C@@]3(C)C(=C12)C[C@H](O)[C@H]1[C@@]2(C)CCC(=O)C(C)(C)C2CC[C@@]13C (stereo not given in full) | inactive | –
23 | Cc1ccc(-c2ccc3ncc4c(c3n2)n(C2CCN(C(=O)[C@H](C)O)CC2)c(=O)n4C)cn1 | inactive | –
24 | O=C(c1cn(Cc2cncn2Cc2ccc(Br)cc2)cc1-c1cccc2ccccc12)N1CCOCC1 | inactive | –
25 | COc1ccc(CNC(=O)c2cc(-c3cncc(C)c3)ncc2-c2nccs2)nc1OC | inactive | –
26 | Cc1cccc(Oc2cnc(=O)[nH]c2)c1 | inactive | –
27 | CCCC(=O)C1CCN(c2ncnc3c2CN(C(=O)c2ccc(-c4ccccc4)cc2)CC3)CC1 | inactive | –
28 | C[C@@H]1CN(Cc2ccccc2)C[C@H]1c1nc2c(cnn2C2CCOCC2)c(=O)[nH]1 | inactive | –
29 | C[C@@H]1CC[C@]2(C(=O)O[C@@H]3O[C@H](CO)[C@@H](O)[C@H](O)[C@H]3O)CC[C@]3(C)C(=CCC4[C@@]5(C)C[C@@H](O)[C@H](O)[C@](C)(C(=O)O)C5CC[C@]43C)[C@@H]2[C@]1(C)O (stereo not given in full) | inactive | –
30 | COC(=O)c1ccnc(-c2cc(C(=O)NCCc3ccccc3)ccn2)c1 | inactive | –
